NPYLR7 agonist: mosquito NPYLR7 agonism | HEK293T NPYLR7/Galpha15, GCaMP6s calcium fluorescence | activation, % at 10 µM | actives 0.15% (n = 270,000) | AID 1259423; in the data active means activation above about 40%;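 further: 0% = vehicle and 100% = reference agonist at the receptor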
mcGAS lum: mouse cGAS inhibition by luminescence. Q8C6L5. inhibition, % at 12.5 µM. recombinant cGAS, Kinase-Glo ATP depletion luminescence. actives 0.15% (n = 160,000);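 further: 0% = negative control wells and 100% = reference inhibitor with no enzyme activity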
Target sequence (Q8C6L5 whole entry, looked up): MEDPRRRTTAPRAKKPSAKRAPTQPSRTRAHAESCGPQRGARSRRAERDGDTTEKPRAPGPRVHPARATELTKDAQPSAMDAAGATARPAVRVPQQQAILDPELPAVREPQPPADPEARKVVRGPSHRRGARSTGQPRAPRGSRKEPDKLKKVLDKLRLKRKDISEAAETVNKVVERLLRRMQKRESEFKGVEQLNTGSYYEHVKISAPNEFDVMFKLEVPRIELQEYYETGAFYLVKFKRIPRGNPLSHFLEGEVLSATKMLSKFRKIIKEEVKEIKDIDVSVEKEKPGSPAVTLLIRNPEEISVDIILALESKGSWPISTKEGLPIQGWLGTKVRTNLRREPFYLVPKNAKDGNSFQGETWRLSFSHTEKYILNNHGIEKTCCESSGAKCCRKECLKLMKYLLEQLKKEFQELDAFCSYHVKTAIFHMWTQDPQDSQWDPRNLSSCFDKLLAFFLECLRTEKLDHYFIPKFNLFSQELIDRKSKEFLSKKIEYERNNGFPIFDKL
hcGAS inh: human cGAS inhibition; Q8N884; recombinant h-cGAS, ATP depletion, Kinase-Glo luminescence; inhibition, % at 12.5 µM; actives 0.081% (n = 290,000); AID 1259398;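 further: 0% = vehicle reaction and 100% = reaction without DNA for no activity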
* marks the source's active call; other numbers are inactive results; · = no result shown; ! = a repeat was not active. Rows were chosen to be rich in hits. Some 0.24% of all compounds tested hit in one or more screens of this group. Unless noted, no stated cut-off is given here; in the data, active means inhibition above about 40%; inactive means the rest.

SMILES | NPYLR7 agonist | mcGAS lum | hcGAS inh
CC1CC(C)CN(C(=O)Nc2cn(C)c3ccccc23)C1 (stereo not given) | 2 | -13 | -7
C[C@@H](NC(=O)CN1Cc2ccc(N3CCOCC3)nc2C1=O)c1ccccc1 | 61* | -6 | -5
COc1cc(OC)cc(-c2nn(-c3ccccc3)c(OC(C)=O)c2-c2ccc(NC(=O)c3cccc(Br)c3)cc2)c1 | -7 | 0 | -2
COc1ccc(/C=C2\SC(=S)N(c3ccc(C(=O)O)cc3)C2=O)cc1OC | -4 | -7 | 5
O=C1CSC(=S)N1N=Cc1ccc(-c2nc3ccccc3s2)o1 | 25 | · | -1
Cc1oc(-c2cccc(NC(=O)CC(C)C)c2)nc1CNC(=O)Cc1cc(F)cc(F)c1 | 56* | -8 | -7
CN(Cc1cnc2ccccc2n1)C(=O)C1CC2(CCNCC2)CN1 (stereo not given) | 58* | -9 | -6
O=c1cc(O)c2ccc(O)cc2o1 | 3 | 0 | 3
COc1ccc(CN2CCN(Cc3cccn3-c3ncccn3)CC2CCO)c(F)c1 (stereo not given) | -5 | · | 1
CN1C(=CC=C2C(=O)Oc3ccccc3C2=O)C(C)(C)c2ccccc21 | 49* | · | -7
COc1ccccc1Oc1cc(C(C)C)nc(SCc2cccc(C#N)c2)n1 | 1 | -2 | -1
COc1ccccc1CN(Cc1cccc(C(F)(F)F)c1)Cc1nc(C(=O)O)co1 | 12 | -4 | -2
CC(C)(C)c1ccc(S(=O)(=O)Nc2cc(Sc3ncn[nH]3)c(O)c3ccccc23)cc1 | -7 | 14 | -8
O=C(Nc1ccc(C2SCC(=O)N2c2ccc(C(F)(F)F)cc2)cc1)c1ccccc1Cl (stereo not given) | 7 | -2 | -2
CC1CN(c2cc(Oc3ccc(Cl)cc3)ncn2)CCN1C(=O)COc1ccccc1 (stereo not given) | -10 | -4 | -4
Nc1c(S(=O)(=O)O)cc2c3c(cccc13)C(=O)N(CCO)C2=O | 93* | -1 | -8
O=C1c2ccccc2-c2nc3nonc3nc21 | 0 | 53* | 1
COc1ccc(C(=O)C=Cc2cc(OC)c(O)c(OC)c2)cc1F | 64* | 5 | -4
Cc1ccc(N2C(=O)NC(=O)/C(=C\c3ccc(N(C)C)o3)C2=O)cc1 | 5 | -8 | -3
CC(C)N1CCc2c(sc(NC(=O)c3ccc([N+](=O)[O-])o3)c2-c2nc3ccccc3s2)C1 | -3 | -6 | -3
CCNc1ccc(OC)nc1 | 55* | · | 0
Cc1ccc(-n2nc(-c3ccccc3F)cc2C(=O)N2CCN(C/C=C/c3ccccc3)CC2)c(C)c1 | · | -7 | -14
CCOc1cc(C=C2N=C(c3ccc(Cl)cc3)OC2=O)ccc1OCC(=O)N(C)C | 18 | -8 | -8
COc1ccccc1C=C1Oc2cc(O)ccc2C1=O | 17 | · | -5
COc1cc(/C=C2\C(=O)N(c3ccccc3)N=C2C)ccc1OC(C)=O | -10 | 7 | -3
SMILES | NPYLR7 agonist | mcGAS lum | hcGAS inh
CCOc1cccc(/C=C(/C#N)c2nc(C)cs2)c1OC(F)F | 8 | · | -16
COC(=O)c1ccc2c(c1C)NC(c1ccc([N+](=O)[O-])cc1)C1CC=CC21 (stereo not given) | -2 | -1 | -1
COc1cc(C=C2COc3ccccc3C2=O)ccc1OCc1ccccc1 | -4 | 12 | -5
O=C(CCl)Nc1ccc([N+](=O)[O-])cc1Cl | -1 | 60* | -7
COc1cccc(COC(CN2CCN(C(=O)Nc3cc(OC)c(OC)c(OC)c3)CC2)c2ccc(Cl)cc2)c1 (stereo not given) | · | -6 | -10
Nc1ccc2c3c(cccc13)C(=O)N(c1ccccc1)C2=O | 76* | · | -1
CN1CCN(S(=O)(=O)c2cc(Br)cnc2N)CC1 | 3 | · | 2
O=C(NC1CCC(O)CC1)N(Cc1ccccc1O)C1CCCCC1 (stereo not given) | 9 | · | -11
CO[C@@]1(NC(=O)CSCC#N)C(=O)N2C(C(=O)O)=C(CSc3nnnn3C)CSC21 (stereo not given in full) | 49*! | · | -6
CC(Sc1ncnc2c1cnn2-c1ccc(F)cc1)C(=O)NC(C)(C)C (stereo not given) | -12 | · | -6
Nc1c2c(nc3ccccc13)CCCC2 | -5 | -3 | -2
CC[n+]1c2ccccc2cc2ccccc21 | 10 | · | -3
CC(C)(C)c1ccc(-c2nc3ccc(Cl)cn3c2NCc2ccccc2)cc1 | -4 | -7 | -6
CCN1CCc2c(sc(NC(=O)c3ccc(C(C)=O)cc3)c2-c2nc3ccccc3s2)C1 | 20 | 2 | 7
Cc1cccc2ncc(C(=O)N3CCC4(CCNC(=O)CC4)CC3)c(=O)n12 | 13 | · | -2
Cc1c(NC(=O)COC(=O)C(C#N)=Cc2ccc(N(C)C)cc2)c(=O)n(-c2ccccc2)n1C | 50* | -6 | -5
C/C=C(\C)C(=O)N1CCc2ccccc2C1c1ccc(Cl)cc1 (stereo not given) | -6 | 1 | -2
O=C(O)c1c[nH]c2cc(C(F)(F)F)ccc2c1=O | 0 | -3 | -5
COc1ccc(S(=O)(=O)NC(C)c2ccncc2)cc1F (stereo not given) | 2 | · | -15
Cc1cc(O)c(CN2CCN(CCO)CC2)c2c1C(=O)/C(=C/c1cc3ccccc3o1)O2 | 80* | -6 | -4
Brc1ccsc1/C=C/c1cccs1 | -4 | · | -9
O=c1cc(C(F)(F)F)c2ccc(O)cc2o1 | 57* | -4 | -10
CC(C)C(NC(=O)c1cccc(F)c1)c1ccc2c(c1)OCCCO2 (stereo not given) | 3 | · | 0
Cc1nc(Sc2nnc3ccccn23)c2c3c(sc2n1)CCCC3 | 43* | -7 | -3
COc1ccccc1-c1cc(C(=O)NCCCN2CCOCC2)n2nc(-c3ccccc3)cc2n1 | · | -8 | -5
SMILES | NPYLR7 agonist | mcGAS lum | hcGAS inh
Cc1onc(-c2ccccc2Cl)c1C(=O)Nc1ccc(N=Nc2ccccc2)cc1 | -9 | -2 | -2
COc1cc2c(C#N)c(N(CCO)CCO)nc(N)c2c(N)n1 | -4 | 3 | 56*
Nc1ncnc2c1ncn2[C@@H]1O[C@H](CO)[C@H](O)C1O (stereo not given in full) | 96* | -2 | -4
C=C(C)CNc1cc(OC)c(OC)cc1F | 17 | · | -15
CCOC(=O)Cc1c(C)n2nc(C)cc2[nH]c1=O | -2 | · | 58*
CC(C)(C)C1CCc2sc(C(=O)NN3C(=O)NC4(CCCCC4)C3=O)cc2C1 (stereo not given) | -1 | · | 14
c1ccn2c(Sc3ncnc4sc5c(c34)CCCC5)nnc2c1 | 4 | · | 0
CC(Cc1cccs1)Nc1nc2nonc2nc1N1CCOCC1 (stereo not given) | 14 | · | -8
N#CC(C(=O)COc1cc(F)ccc1F)c1nc2ccccc2s1 (stereo not given) | 9 | · | -9

Assay outcomes deposited in PubChem by Fisher Drug Discovery Resource Center.
